How the values were obtained:
Assay in all cases: log2 ratio of Biotin-Ahx-Ub-VS probe labelling (fragment/DMSO); higher = less target engagement (more negative = stronger competition), active = hit call of the paper (q ≤ 0.05, log2 ratio ≤ -1)
Details in all cases: compound concentration: 200 uM; treatment time: 3 h
USP34 = USP34 (UniProt Q70CQ2)
Method in brief: (§1)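 Triplicate samples of HEK293T lysate, 495 µg each, received fragment at 200 µM or vehicle for 3 h, followed by Biotin-Ahx-Ub-VS (0.5 µM final) for 1 h. After NeutrAvidin enrichment of labelled DUBs and LysC/trypsin digestion, peptides were run by diaPASEF LC-MS/MS. The values are average log2 fragment/vehicle ratios from global-median-normalised Spectronaut label-free quantities, tested by unpaired t-test on proteins having ≥2 unique peptides.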

USP36 = biological target: T1, USP36 (UniProt Q9P275)
T1 sequence (whole entry): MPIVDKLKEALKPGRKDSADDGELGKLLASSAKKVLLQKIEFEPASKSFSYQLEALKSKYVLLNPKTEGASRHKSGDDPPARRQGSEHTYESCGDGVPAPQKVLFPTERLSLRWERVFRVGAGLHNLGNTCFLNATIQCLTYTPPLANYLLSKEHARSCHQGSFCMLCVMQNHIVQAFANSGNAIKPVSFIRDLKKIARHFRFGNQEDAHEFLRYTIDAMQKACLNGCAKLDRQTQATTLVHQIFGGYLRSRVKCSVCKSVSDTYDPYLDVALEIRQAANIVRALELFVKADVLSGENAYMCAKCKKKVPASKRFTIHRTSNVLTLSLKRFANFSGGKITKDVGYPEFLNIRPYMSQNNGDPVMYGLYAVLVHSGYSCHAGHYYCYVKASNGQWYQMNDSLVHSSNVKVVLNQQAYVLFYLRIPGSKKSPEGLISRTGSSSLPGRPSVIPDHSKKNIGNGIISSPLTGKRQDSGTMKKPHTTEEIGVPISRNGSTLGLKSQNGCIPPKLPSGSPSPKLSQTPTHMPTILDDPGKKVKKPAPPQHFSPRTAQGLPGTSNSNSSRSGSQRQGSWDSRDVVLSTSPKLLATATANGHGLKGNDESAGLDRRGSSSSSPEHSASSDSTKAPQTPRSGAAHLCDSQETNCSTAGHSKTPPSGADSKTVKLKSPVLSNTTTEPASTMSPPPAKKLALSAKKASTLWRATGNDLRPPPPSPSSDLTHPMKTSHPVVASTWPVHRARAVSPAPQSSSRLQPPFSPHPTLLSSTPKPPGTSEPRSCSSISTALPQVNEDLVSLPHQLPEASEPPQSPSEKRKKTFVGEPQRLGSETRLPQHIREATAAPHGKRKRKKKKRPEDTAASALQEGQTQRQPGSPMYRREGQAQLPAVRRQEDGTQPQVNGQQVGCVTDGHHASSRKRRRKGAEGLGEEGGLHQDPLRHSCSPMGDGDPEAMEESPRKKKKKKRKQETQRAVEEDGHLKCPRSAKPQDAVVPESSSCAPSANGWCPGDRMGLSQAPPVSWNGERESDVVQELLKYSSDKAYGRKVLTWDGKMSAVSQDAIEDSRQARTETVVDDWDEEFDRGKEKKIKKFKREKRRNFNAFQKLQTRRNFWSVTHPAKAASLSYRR
Method in brief: as §1

USP38 = biological target: T2, USP38 (UniProt Q8NB14)
T2 sequence (whole entry): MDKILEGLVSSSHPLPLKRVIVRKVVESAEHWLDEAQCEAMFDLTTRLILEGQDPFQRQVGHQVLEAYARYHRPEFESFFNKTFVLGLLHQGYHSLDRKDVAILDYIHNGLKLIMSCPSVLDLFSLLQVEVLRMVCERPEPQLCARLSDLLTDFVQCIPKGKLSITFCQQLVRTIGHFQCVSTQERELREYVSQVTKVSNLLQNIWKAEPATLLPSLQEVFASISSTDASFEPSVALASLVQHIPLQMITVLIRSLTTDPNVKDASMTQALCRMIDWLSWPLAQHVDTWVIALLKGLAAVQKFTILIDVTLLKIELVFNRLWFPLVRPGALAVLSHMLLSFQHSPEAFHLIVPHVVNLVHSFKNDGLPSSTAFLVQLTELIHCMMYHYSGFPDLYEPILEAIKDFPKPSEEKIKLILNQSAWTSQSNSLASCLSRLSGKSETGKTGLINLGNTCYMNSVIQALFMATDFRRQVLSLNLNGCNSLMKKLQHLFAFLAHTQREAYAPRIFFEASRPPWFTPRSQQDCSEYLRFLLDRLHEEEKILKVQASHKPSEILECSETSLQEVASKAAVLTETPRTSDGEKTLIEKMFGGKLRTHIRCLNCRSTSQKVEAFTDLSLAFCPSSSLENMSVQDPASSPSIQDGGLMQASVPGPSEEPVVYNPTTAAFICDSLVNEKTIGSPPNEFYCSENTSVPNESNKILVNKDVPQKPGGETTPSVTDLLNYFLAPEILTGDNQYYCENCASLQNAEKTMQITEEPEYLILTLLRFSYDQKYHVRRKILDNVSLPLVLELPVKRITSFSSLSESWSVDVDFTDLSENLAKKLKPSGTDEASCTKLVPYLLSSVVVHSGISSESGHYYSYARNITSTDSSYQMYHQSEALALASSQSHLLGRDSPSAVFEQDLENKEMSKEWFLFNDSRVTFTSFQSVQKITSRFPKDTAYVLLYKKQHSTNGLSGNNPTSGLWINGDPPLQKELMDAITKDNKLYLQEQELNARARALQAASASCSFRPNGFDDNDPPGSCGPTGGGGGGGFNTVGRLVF
Method in brief: as §1

USP39 = biological target: T3, USP39 (UniProt Q53GS9)
T3 sequence (whole entry): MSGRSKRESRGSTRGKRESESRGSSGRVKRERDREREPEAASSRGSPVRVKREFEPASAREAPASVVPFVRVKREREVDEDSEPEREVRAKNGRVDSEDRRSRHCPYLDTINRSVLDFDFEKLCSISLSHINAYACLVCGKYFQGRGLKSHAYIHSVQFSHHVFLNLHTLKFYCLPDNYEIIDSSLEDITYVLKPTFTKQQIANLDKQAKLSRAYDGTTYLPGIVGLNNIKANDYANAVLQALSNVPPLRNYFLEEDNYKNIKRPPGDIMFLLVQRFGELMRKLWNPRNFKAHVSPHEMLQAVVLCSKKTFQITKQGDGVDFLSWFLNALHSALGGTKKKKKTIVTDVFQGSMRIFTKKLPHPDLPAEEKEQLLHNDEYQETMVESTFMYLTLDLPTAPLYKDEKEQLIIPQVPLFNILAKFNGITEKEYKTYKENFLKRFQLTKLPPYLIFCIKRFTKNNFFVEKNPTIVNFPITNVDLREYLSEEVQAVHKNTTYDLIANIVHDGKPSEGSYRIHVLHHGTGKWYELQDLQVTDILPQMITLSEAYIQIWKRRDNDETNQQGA
Method in brief: as §1

USP4 = biological target: T4, USP4 (UniProt Q13107)
T4 sequence (whole entry): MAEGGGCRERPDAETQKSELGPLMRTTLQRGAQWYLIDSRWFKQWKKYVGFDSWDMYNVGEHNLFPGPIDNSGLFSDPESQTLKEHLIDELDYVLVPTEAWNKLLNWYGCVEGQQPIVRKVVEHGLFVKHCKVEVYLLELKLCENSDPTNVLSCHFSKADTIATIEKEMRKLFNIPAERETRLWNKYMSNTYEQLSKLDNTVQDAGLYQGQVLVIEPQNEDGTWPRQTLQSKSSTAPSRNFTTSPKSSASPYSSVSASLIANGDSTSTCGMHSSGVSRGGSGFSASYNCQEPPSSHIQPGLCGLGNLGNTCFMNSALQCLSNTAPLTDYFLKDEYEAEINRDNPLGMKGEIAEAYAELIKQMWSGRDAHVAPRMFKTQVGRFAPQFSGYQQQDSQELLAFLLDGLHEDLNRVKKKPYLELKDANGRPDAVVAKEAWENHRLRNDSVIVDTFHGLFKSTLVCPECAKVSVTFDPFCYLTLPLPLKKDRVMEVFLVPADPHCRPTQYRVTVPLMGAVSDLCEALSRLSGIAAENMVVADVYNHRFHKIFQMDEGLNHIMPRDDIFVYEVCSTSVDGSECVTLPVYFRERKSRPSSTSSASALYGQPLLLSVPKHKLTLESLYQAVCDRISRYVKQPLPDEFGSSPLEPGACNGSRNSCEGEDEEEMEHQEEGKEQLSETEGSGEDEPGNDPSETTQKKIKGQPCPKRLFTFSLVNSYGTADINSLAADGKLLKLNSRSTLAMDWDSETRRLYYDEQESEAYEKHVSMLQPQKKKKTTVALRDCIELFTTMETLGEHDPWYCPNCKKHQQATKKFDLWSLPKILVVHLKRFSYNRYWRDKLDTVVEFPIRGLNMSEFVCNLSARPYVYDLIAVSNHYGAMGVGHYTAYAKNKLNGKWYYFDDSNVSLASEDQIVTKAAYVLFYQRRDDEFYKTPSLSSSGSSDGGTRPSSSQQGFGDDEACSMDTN
Method in brief: as §1

Measured: log2 ratio of Biotin-Ahx-Ub-VS probe labelling

USP34, sequence (Q70CQ2 whole entry, the tested form may be a part): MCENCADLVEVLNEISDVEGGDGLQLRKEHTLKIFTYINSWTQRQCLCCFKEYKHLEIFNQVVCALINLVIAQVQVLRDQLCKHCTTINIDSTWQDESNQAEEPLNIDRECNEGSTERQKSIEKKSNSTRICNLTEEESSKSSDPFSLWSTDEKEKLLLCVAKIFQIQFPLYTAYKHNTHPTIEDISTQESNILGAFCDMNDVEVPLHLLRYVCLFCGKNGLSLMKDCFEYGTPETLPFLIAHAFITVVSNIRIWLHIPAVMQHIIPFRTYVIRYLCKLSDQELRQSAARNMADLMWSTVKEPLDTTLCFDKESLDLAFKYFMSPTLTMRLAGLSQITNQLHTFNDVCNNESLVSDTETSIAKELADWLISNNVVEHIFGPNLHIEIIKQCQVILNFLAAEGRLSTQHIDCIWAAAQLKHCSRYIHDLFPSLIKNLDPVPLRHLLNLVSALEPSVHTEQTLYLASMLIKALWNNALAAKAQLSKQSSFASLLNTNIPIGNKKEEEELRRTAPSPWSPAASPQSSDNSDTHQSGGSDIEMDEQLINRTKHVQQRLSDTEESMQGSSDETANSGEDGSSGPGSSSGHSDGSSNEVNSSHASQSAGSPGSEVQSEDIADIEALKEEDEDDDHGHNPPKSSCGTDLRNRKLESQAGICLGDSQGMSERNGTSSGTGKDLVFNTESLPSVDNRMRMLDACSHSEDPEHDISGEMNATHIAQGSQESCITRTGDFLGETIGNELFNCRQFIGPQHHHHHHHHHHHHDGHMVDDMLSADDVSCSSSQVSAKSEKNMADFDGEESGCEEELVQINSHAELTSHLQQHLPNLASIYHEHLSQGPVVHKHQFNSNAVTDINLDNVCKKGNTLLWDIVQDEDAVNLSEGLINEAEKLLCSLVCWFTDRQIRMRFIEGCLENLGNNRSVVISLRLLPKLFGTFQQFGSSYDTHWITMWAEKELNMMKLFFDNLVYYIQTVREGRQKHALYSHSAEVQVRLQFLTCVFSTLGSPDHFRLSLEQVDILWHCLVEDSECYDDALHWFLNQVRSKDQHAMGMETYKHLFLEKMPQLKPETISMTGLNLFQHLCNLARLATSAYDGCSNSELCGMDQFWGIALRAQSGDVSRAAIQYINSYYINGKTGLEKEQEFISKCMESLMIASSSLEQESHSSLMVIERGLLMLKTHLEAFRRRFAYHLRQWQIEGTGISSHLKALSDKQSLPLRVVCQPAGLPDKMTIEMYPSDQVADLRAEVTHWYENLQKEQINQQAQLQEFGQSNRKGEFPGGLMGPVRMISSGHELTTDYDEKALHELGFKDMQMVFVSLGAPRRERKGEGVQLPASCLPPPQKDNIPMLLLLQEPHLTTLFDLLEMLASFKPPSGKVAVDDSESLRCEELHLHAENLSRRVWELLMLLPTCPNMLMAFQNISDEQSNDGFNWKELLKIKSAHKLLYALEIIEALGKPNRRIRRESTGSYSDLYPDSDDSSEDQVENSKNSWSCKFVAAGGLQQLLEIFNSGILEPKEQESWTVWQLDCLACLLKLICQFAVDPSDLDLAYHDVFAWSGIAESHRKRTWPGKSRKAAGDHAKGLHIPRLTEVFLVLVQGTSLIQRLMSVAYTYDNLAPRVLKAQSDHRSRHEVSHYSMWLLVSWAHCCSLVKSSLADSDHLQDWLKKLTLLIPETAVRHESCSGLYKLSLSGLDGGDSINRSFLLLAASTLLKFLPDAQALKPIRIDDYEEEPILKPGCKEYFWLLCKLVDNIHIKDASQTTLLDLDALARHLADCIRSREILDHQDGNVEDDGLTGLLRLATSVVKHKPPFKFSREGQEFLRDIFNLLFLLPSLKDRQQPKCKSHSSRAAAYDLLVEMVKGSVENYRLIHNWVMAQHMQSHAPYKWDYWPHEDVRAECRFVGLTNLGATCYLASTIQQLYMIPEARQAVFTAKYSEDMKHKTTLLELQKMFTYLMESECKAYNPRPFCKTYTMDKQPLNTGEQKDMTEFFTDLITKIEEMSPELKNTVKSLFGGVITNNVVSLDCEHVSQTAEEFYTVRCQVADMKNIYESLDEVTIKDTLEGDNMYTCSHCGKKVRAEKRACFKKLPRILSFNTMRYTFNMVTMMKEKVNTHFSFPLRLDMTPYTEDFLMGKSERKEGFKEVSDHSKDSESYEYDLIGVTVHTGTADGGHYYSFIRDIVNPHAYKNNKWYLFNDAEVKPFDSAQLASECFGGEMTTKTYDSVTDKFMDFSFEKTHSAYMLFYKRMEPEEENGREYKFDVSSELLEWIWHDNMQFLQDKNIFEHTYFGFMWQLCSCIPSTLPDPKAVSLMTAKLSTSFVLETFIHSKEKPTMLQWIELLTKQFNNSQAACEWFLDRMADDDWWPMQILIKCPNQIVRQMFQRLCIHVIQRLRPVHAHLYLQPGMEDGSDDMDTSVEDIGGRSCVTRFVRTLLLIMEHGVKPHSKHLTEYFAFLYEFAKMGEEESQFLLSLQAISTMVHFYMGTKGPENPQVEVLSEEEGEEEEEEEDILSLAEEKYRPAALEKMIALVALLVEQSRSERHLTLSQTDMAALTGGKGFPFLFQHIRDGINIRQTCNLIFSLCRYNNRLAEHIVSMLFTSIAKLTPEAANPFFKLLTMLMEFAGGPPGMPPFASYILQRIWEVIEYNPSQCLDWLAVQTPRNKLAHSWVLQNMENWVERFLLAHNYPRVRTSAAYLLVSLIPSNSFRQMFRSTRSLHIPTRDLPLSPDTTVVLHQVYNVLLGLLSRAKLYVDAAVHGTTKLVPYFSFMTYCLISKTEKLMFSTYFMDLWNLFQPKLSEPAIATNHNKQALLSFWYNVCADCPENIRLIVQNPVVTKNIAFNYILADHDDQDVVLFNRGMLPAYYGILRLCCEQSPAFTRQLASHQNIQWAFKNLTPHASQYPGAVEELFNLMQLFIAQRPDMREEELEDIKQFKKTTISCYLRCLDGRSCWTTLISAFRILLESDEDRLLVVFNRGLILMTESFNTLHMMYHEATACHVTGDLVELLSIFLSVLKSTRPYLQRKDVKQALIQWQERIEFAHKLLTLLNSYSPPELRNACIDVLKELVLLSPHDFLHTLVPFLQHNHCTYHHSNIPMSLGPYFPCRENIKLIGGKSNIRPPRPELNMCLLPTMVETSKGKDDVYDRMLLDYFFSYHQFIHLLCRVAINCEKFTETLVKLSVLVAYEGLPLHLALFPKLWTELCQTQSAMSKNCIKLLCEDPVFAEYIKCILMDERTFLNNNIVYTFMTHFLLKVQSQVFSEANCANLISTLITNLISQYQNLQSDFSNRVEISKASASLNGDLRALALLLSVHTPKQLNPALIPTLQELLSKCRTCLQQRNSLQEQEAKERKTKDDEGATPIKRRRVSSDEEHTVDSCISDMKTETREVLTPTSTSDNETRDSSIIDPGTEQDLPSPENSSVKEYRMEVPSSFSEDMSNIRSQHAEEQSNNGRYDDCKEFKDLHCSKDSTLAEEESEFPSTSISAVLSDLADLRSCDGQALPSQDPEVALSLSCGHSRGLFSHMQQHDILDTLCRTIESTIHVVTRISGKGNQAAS

Cl.O=C(CCl)N1CCC(n2nc3ccccc3n2)CC1
inactive: USP34 -0.257 | USP36 0.0455 | USP38 -0.223 | USP39 -0.0437 | USP4 -0.443
